Screening results (PubChem)
Hits are enriched below; roughly 1.8% of the tested compounds scored in any of these assays.
EWS-Fli inh: EWS/Fli-driven NR0B1 reporter inhibitors, primary screen, A673 cells, NR0B1 luciferase, luminescence, MLPCN library; viability-normalised; inhibition, % at 12.6 µM; hit rate 0.67% among 350,000; AID 651661, 2012;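 active = mean inhibition of at least 50% after viability correction, with every replicate also passing that limit; inconclusive = mean reaches 50% but only one of two replicates passes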;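 note: firefly luciferase signal divided by Alamar Blue viability fluorescence both relative to DMSO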
CFTR F508del cor: F508del CFTR correction, initial screen, CFBE line, single point; CFBE cells, YFP halide quenching; stimulated with forskolin plus potentiator P3; % fluorescence drop versus neutral controls; activity (quench increase), % at 7.58 µM; hit rate 0.36% among 350,000; AID 720511, 2013;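 active = mean added fluorescence quench of at least 8% versus neutral control, with both replicates also reaching 8%; inconclusive = only one of the mean or replicate conditions met; inactive = mean below 8% and not both replicates reaching 8%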;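 note: cells transiently co-express mutant CFTR-F508del with the halide-sensitive YFP; corrector assay measuring rescue of mutant channel to the surface after 24 h compound exposure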
PAX8 reporter: inhibitors of PAX8-driven TPO luciferase reporter, primary screen, RMG-I cells, single concentration | SteadyGlo, 24 h | inhibition, % at 12.6 µM | hit rate 1.2% among 360,000;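 active = mean replicate inhibition at least 60% with every replicate also reaching 60%; inconclusive = only one of the two criteria is met; inactive = mean below 60% and not all replicates reaching 60%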;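 note: luciferase light reporting Pax8 driven TPO promoter activity; plate controls were median of neutral control wells for no effect and mitoxantrone controls for full effect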
LGR2 antag: inhibitors of bursicon-induced LGR2 CRE-luciferase signal, primary screen, cell-based, HEK293, CRE-luciferase reporter, bursicon stimulation; bursicon-stimulated, 4 h; inhibition, % at 9.99 µM; hit rate 0.35% among 380,000; AID 720647, 2013;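 active = drop in luminescence signal, shown as inhibition above about 50% in the replicate tests, limit read from the data, passing the limit was not always enough; inconclusive = probably only some replicates passing the limit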;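 note: agonist challenge used bursicon conditioned medium at about half maximal strength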
Active calls of the source: *; ? = inconclusive; . = not tested or not shown.

SMILES	EWS-Fli inh	CFTR F508del cor	PAX8 reporter	LGR2 antag
CC(N)C(=O)NC1C2C(=C(O)CC(O)C2O)C(=O)OC1(C)C(Cl)Cl (stereo not given)	?	-4	121*	99*
Brc1ccc(-[n+]2c(-c3ccccc3)cc(-c3ccccc3)cc2-c2ccccc2)cc1	49	2	98*	-1
CSCCC(c1nnnn1Cc1ccccc1)N1CCC(n2c(=O)[nH]c3ccccc32)CC1 (stereo not given)	36	6	97*	15
CNc1ccc2oc(C[C@H]3O[C@@]4(CC[C@H]3C)O[C@H]([C@H](C)C(=O)c3ccc[nH]3)[C@H](C)C[C@H]4C)nc2c1C(=O)O	43	3	81*	-10
CC(C)c1oc(=O)cc2c1[C@@H](O)[C@H]1OC(=O)[C@@]3(C)C[C@@H](O)[C@@H](O)[C@@]2(C)C13 (stereo not given in full)	49	-1	86*	78*
O=C(Cc1ccccc1)N1CCCCN2[C@@H](CO)[C@@H](c3ccc(-c4ccccc4)cc3)[C@@H]2C1	.	1	5	12
COc1ccc(NC2Oc3cc4c(cc3C(c3cc(OC)c(OC)c(OC)c3)C2C)OCO4)cc1 (stereo not given)	54*	1	38	-12
CSCCC(c1nnnn1C1CCCCC1)N1CCC(n2c(=O)[nH]c3ccccc32)CC1 (stereo not given)	22	-1	35	12
CC1=CC2OC3CC4OC(=O)C=CC=CC(=O)OCCC(C)C(O)C(=O)OCC2(CC1)C4(C)C31CO1 (stereo not given)	19	-9	102*	.
O=c1[nH]c2ccccc2n1C1CCN(C(c2cccs2)c2nnnn2Cc2ccccc2)CC1 (stereo not given)	33	5	87*	41
COC(=O)C1CC(OC(C)=O)C(=O)[C@H]2C1(C)CC[C@H]1C(=O)OC(c3ccoc3)CC12C (stereo not given in full)	6	-1	.	18
CC1=CC2OC3CC4OC(=O)C=CC=CC(C(C)O)OCC(O)C5(C)OC5C(=O)OCC2(CC1O)C4(C)C31CO1 (stereo not given)	45	-1	102*	102*
COC(=O)c1c2[n+](cc3cc(OC)c(OC)cc13)CCc1cc(OC)c(OC)cc1-2	-6	1	-21	2
COc1cc2c(c(OC)c1OC)-c1ccc(O)c(=O)cc1C(NC(C)=O)CC2 (stereo not given)	59*	-2	85*	1
CC(C)(O)C(=O)Nc1ccc([N+](=O)[O-])c(C(F)(F)F)c1	-4	0	.	8
CC(C)(C)n1nnnc1C(CCc1ccccc1)N1CCC(n2c(=O)[nH]c3ccccc32)CC1 (stereo not given)	20	-3	16	32
CC(CC(C)(C)N1CC1)=NNC(=O)Nc1cccc2ccccc12	5	-4	22	-1
O=c1[nH]c2ccccc2n1C1CCN(C(c2nnnn2Cc2ccccc2)C2CC2)CC1 (stereo not given)	5	1	86*	30
CCC1CN2CCc3cc(OC)c(OC)cc3C2CC1CC1NCCc2c1[nH]c1ccc(O)cc21 (stereo not given)	29	-4	101*	100*
C/C=C/c1ccc(C2[C@@H]3CN(C(=O)C4CC4)C[C@H]2N3)cc1 (stereo not given in full)	5	0	0	21
COC12c3ccccc3-c3ccccc3C1C(C(=O)O)C2C(=O)O (stereo not given)	-2	2	2	1
O=C1C(=O)c2cccc3cccc1c23	26	4	15	8
COC1=C[C@@H]2C3=C([C@@H]2C1=O)[C@@H](NC(C)=O)CCc1cc(OC)c(OC)c(OC)c13	-2	-10	2	.
CC1(C(=O)O)CC12c1ccccc1-c1ccccc12 (stereo not given)	2	0	.	8
COc1ccc(-[n+]2c(-c3ccccc3)cc(-c3ccc(C)cc3)cc2-c2ccccc2)cc1	41	-10	106*	28
SMILES	EWS-Fli inh	CFTR F508del cor	PAX8 reporter	LGR2 antag
COc1ccc(-c2nn(CCC#N)cc2C(=O)Nc2ccc(C(C)=O)cc2)cc1[N+](=O)[O-]	13	-4	-12	-3
O=c1[nH]c2ccccc2n1C1CCN(C(CCc2ccccc2)c2nnnn2C2CCCCC2)CC1 (stereo not given)	0	3	0	94*
CC1=CC(C)CC(C)OC(=O)CC(c2ccc(O)cc2)NC(=O)C(Cc2c(Br)[nH]c3ccccc23)N(C)C(=O)C(C)NC(=O)C(C)C1 (stereo not given)	-25	-2	102*	82*
CCC(COC(=O)NC)NC(=O)Oc1cccc(C)c1 (stereo not given)	.	.	.	-3
O=c1[nH]c2ccccc2n1C1CCN(C(c2ccccc2OC(F)(F)F)c2nnnn2Cc2ccccc2)CC1 (stereo not given)	2	4	84*	61*
COc1cc2c(cc1OC)CN(c1ccc([N+](=O)[O-])c(C(F)(F)F)c1)CC2	1	.	5	93*
CC1([N+](=O)[O-])COP(=O)(NC2CCCC2)OC1 (stereo not given)	8	-1	1	6
N#Cc1cccc(-c2ccc([C@H]3[C@H]4CN(C(=O)Cc5ccccc5)CCCCN4[C@H]3CO)cc2)c1	5	-3	30	-4
CC(O)C1C=CC=CC(=O)OC2CC3OC4C5OC5(C)C(O)CC4(COC(=O)C(O)C(C)CCO1)C2(C)C31CO1 (stereo not given)	29	-7	113*	104*
COc1ccccc1CCNC(=O)CCC(=O)N1CC2C[C@@H](C1)Cn1c2cccc1=O	-11	-2	.	-18
O=C(NC(=O)c1c(F)cccc1F)Nc1cc(Cl)c(F)c(Cl)c1F	-5	1	21	-5
O=C1C(=O)c2ccccc2-c2ccccc21	82*	-7	?	104*
CNC(=O)Oc1cccc(-c2cn3cc(Cl)ccc3n2)c1	.	.	14	82*
Cc1cccc(N2C(=O)NC(=O)/C(=C\c3cccn3-c3ccc(Cl)cc3)C2=O)c1	.	.	.	60*
COC(=O)CC1(CC(=O)OC)C(=O)N(c2ccccc2)C(=O)N(c2ccccc2)C1=O	-4	0	-8	3
CC(C)(C)NC(=O)CN1CCCN(C(=O)COc2ccc(Cl)c3ccccc23)CC1	-1	2	14	1
C[C@H]1CN([C@@H](C)CO)C(=O)CCCn2nncc2CO[C@@H]1CN(C)C(=O)Oc1cccc2ccccc12	11	4	8	3
